“And” between values parts separate entries of the source, which are not always exact repeats. Equal entries are not always repeated. Values without a mark were called inactive. Results filed as inconclusive are left out. Where a call stands in place of a potency, no number is given. The source made the active and inactive calls. Unless noted, the call rests on the fitted dose curve; in most records, active means well fitted curve in the direction sought with a large enough effect; inconclusive means small, poorly fitted or top-dose-only effect, or another doubt; inactive means no such curve, though single readings can be large; an effect the other way counts as inactive or inconclusive.
Tests used:
[1] = molecular target: Glucocorticoid receptor (Homo sapiens) (UniProt P04150); assay: GR-EFC Redistribution (AID 451; calls by dose curve; further: potency means the concentration at half of the fitted maximal effect); settings: CHO-K1 GR-EFC translocation, beta-gal luminescence, 2 h
Glucocorticoid receptor (Homo sapiens), sequence (P04150 whole entry, looked up, the tested form may be a part): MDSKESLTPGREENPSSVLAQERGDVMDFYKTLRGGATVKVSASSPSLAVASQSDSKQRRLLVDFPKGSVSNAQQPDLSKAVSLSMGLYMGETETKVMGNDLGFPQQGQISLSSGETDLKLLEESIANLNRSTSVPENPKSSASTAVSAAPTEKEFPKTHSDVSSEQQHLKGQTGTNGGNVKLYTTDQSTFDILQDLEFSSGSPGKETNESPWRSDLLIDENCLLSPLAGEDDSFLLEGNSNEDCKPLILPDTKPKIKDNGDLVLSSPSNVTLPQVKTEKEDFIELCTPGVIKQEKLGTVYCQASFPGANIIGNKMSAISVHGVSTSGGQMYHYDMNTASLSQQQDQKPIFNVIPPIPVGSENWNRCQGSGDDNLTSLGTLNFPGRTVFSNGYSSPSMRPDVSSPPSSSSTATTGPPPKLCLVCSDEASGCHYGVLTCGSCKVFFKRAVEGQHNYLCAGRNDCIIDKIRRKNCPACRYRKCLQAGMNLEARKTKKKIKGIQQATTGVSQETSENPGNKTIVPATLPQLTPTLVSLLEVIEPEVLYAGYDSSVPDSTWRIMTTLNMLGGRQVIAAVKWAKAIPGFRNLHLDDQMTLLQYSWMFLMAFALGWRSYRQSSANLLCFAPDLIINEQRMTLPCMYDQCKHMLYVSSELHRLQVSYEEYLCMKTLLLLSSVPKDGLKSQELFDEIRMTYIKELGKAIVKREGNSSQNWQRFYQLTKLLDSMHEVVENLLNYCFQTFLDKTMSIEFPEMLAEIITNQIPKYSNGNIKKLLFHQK
In short: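 CHO-K1 cells stably expressing nuclear-localized β-gal enzyme acceptor and GR fused C-terminally to the enzyme donor fragment; ligand-driven nuclear translocation restores β-gal by complementation. Compounds titrated up to 46 uM final, 2 h at 37 °C; luminescence read.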

[2] = molecular target: Mitogen-activated protein kinase 10 (Mus musculus) (UniProt Q61831); assay: JNK3 AlphaScreen Assay (AID 530; active means well fitted curve in either direction with a large enough effect, not every such curve was filed as active;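 further: kinase came from lysate of stimulated human HepG2 cells; signal reports phosphorylation of biotinylated GST-cJun 1-79 at Ser73 with 10 µM ATP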); settings: JNK3 lysate, c-Jun phosphorylation; series mostly up to 57.1 µM
In short: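 Biotinylated GST-cJun(1-79) served as substrate for JNK3 in HepG2 lysates stimulated with IL-1beta and TNF-alpha. ATP was 10 uM final, pH 7.6. Ser73 phosphorylation was quantified by AlphaScreen (680 nm excitation).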

[3] = molecular target: 3',5'-cyclic-AMP phosphodiesterase 4B (Homo sapiens) (UniProt Q07343); assay: qHTS Assay for Inhibitors of PDE-IV (AID 607; active means well fitted activation curve with a large enough effect in the main read-out, with a control signal flat, not every such curve was filed as active); settings: HEK293 ACTOne CNG channel cells, membrane potential fluorescence; series mostly up to 22.9 µM
3',5'-cyclic-AMP phosphodiesterase 4B (Homo sapiens), sequence (Q07343 whole entry, looked up): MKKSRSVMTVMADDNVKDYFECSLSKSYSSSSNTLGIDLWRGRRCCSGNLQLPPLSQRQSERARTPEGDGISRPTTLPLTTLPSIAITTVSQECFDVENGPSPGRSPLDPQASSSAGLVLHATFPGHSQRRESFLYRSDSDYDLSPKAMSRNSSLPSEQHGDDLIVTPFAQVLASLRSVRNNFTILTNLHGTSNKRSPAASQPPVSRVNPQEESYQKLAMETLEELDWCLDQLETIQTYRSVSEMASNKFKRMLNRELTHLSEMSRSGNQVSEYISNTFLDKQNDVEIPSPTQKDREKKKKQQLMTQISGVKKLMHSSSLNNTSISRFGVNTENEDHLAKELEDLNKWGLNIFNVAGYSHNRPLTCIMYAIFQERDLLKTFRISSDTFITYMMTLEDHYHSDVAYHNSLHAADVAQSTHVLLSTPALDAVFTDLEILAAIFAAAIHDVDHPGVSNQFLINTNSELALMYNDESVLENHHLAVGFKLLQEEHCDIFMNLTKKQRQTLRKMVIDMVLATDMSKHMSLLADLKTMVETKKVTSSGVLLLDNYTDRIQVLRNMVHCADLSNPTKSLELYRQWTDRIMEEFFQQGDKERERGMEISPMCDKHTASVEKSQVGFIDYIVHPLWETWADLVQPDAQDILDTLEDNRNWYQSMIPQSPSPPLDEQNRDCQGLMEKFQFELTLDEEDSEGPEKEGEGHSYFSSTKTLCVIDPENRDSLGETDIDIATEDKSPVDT
In short: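 The readout is membrane depolarisation from a cAMP-sensing CNG channel, detected with a potential dye at ex 535/em 590. Cells were HEK293-derived (endogenous PDE-IV) at 1000 cells/well, titrated up to 22.9 uM final.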

[4] = Cell Viability - N2a (AID 540); settings: N2a mouse neuroblastoma cell viability; activity change, negative = cytotoxicity: at 92.2 µM (top of the series); further: nearly all actives have a fitted effect of over 45% in size; further: potency means the concentration at half of the fitted maximal effect
In short: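 N2a mouse neuroblastoma, 1500 cells/well, 5 hr settle; compound 40 hr, 37 °C; CellTiter-Glo 20 min RT; luminescence; Hill-fit AC50.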

[5] = Cell Viability - NIH 3T3 (AID 541); settings: NIH 3T3 cell viability, qHTS; series mostly up to 92.2 µM; further: nearly all actives have a fitted effect of over 25% in size; further: potency means the concentration at half of the fitted maximal effect
In short: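 qHTS format; 40 hr compound exposure, 37 °C; CellTiter-Glo luminescence (cellular ATP) read-out after 20 min at RT. Decrease in ATP = cytotoxicity; AC50 from standard Hill fit.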

[6] = Cell Viability - HUV-EC-C (AID 542); settings: HUV-EC-C endothelial cell viability, qHTS; series mostly up to 92.2 µM; further: nearly all actives have a fitted effect of over 35% in size; further: potency means the concentration at half of the fitted maximal effect
In short: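 Luminescent ATP read-out (CellTiter-Glo, 20 min room temperature) after 40 hr compound treatment of HUV-EC-C cells at 37 °C. Concentration-response data fitted with the standard Hill equation to give AC50; tamoxifen and doxorubicin served as positive controls.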

[7] = Cell Viability - SH-SY5Y (AID 544); settings: SH-SY5Y neuroblastoma cell viability; series mostly up to 92.2 µM; further: nearly all actives have a fitted effect of over 55% in size; further: potency means the concentration at half of the fitted maximal effect
In short: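 SH-SY5Y, 1500 cells/well, 5 hr pre-incubation 37 °C; cpd 40 hr 37 °C; CellTiter-Glo 20 min RT; luminescence (ATP) read. qHTS concentration-response, Hill fit → AC50. Tamoxifen, doxorubicin as positive controls.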

[8] = Cell Viability - Renal Proximal Tubule (AID 545); settings: renal proximal tubule cells viability; series mostly up to 91.7 µM; further: nearly all actives have a fitted effect of over 40% in size; further: potency means the concentration at half of the fitted maximal effect
In short: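 In this qHTS format, normal rat kidney-derived proximal tubule cells in complete culture medium receive compound titrations, then sit 40 hours at 37 °C before luciferase-based ATP quantitation; potency is reported as AC50 from concentration-response curves.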

[9] = Cell Viability - Mesenchymal (AID 546); settings: mesenchymal cells viability, qHTS; series mostly up to 91.7 µM;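 further: cells exposed to compound for 40 hours before reading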; further: potency means the concentration at half of the fitted maximal effect
In short: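 In this qHTS cytotoxicity format, glomerulus-derived human mesenchymal kidney cells received compound for 40 hr, then luciferase-based ATP quantitation. Concentration-response data were fitted with the Hill equation.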

[10] = Cell Viability - H-4-II-E (AID 543); settings: H-4-II-E rat hepatoma viability; series mostly up to 92.2 µM; further: nearly all actives have a fitted effect of over 35% in size; further: potency means the concentration at half of the fitted maximal effect
In short: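 qHTS, rat hepatoma H-4-II-E, 1500 cells/well; 40 hr compound exposure, 37 °C; CellTiter-Glo ATP luminescence after 20 min RT; AC50 by standard Hill fit.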

| SMILES | Potency [1] | outcome [2] | Potency [3] | activity change, negative = cytotoxicity [4] | Potency [5] | Potency [6] | Potency [7] | Potency [8] | Potency [9] | Potency [10] | Potency [4] |
| --- | --- | --- | --- | --- | --- | --- | --- | --- | --- | --- | --- |
| O=C1CCCN1CC#CCN1CCCC1 | > 46 µM | inactive | inactive | – | – | – | – | – | – | – | – |
| Nc1ccc(Sc2ccc(N)cc2)cc1 | – | inactive | – | -14% | inactive | inactive | inactive | inactive | inactive | – | – |
| O=[N+]([O-])c1c(Cl)c(Cl)cc(Cl)c1Cl | – | inactive | – | 3.06% | – | inactive | inactive | inactive | inactive | inactive | – |
| CCOP(=O)(NC(C)C)Oc1ccc(SC)c(C)c1 (centres undefined) | – | inactive | – | -29.1% | – | inactive | 12.6 µM (active) | inactive | inactive | inactive | – |
| CCCCC(CC)COC(=O)c1ccccc1C(=O)OCC(CC)CCCC (centres undefined) | – | – | – | -29.3% | – | inactive | inactive | inactive | inactive | inactive | – |
| O=C(O)C(Cl)Cl | – | inactive | – | 2.37% | inactive | inactive | inactive | inactive | inactive | inactive | – |
| CN(C)NC(=O)CCC(=O)O | – | inactive | – | -4.24% | inactive | inactive | inactive | inactive | inactive | inactive | – |
| Nc1ccc(Cl)cc1 | – | inactive | – | -1.41% | inactive | inactive | inactive | inactive | inactive | inactive | – |
| CC(C)(O)C(=O)Nc1ccc([N+](=O)[O-])c(C(F)(F)F)c1 | – | inactive | – | -95.6% (active) | – | inactive | inactive | inactive | inactive | – | – |
| O=[N+]([O-])c1cc([N+](=O)[O-])c2ccccc2c1 | – | – | – | -22.1% | inactive | inactive | inactive | inactive | inactive | – | – |
| COC(C)(C)CCCC(C)C/C=C/C(C)=C/C(=O)OC(C)C (centres undefined) | – | inactive | – | -12% | inactive | inactive | inactive | inactive | inactive | inactive | – |
| O=[N+]([O-])c1c2ccccc2cc2ccccc12 | – | inactive | – | -0.277% | inactive | inactive | – | inactive | inactive | inactive | – |
| C[C@]12N[C@H](Cc3ccccc31)c1ccccc12 | – | inactive | inactive | – | – | – | – | – | – | – | – |
| Nc1ccc([N+](=O)[O-])cc1 | – | inactive | – | 0.412% | inactive | inactive | inactive | inactive | inactive | inactive | – |
| CN(C)[C@@H]1C(=O)C(C(N)=O)=C(O)[C@@]2(O)C(=O)C3=C(O)c4c(O)cccc4[C@@](C)(O)[C@H]3[C@H](O)[C@@H]12 | – | inactive | – | 0.531% | inactive | inactive | inactive | inactive | inactive | inactive | – |
| Cc1cc(O)ccc1Cl | – | inactive | – | -7.18% | inactive | inactive | inactive | inactive | inactive | inactive | – |

| SMILES | Potency [1] | outcome [2] | Potency [3] | activity change, negative = cytotoxicity [4] | Potency [5] | Potency [6] | Potency [7] | Potency [8] | Potency [9] | Potency [10] | Potency [4] |
| --- | --- | --- | --- | --- | --- | --- | --- | --- | --- | --- | --- |
| Nc1ccc(Cl)cc1N | – | inactive | – | – | 631 nM (active) | inactive | – | inactive | inactive | inactive | – |
| O=S(=O)(c1ccc(Cl)cc1)c1ccc(Cl)cc1 | – | – | – | -29.1% | – | inactive | inactive | inactive | inactive | inactive | – |
| NCCc1c[nH]c2ccccc12 | > 46 µM | inactive | inactive | – | – | – | – | – | – | – | – |
| O=C(O)Cc1cnc[nH]1 | > 46 µM | inactive | inactive | – | – | – | – | – | – | – | – |
| C=CC(=O)NCNC(=O)C=C | – | inactive | – | 2.37% | inactive | inactive | inactive | inactive | inactive | inactive | – |
| OCCCBr | – | inactive | – | 9.77% | inactive | inactive | inactive | inactive | inactive | inactive | – |
| CCCCOC(=O)c1ccccc1C(=O)OCc1ccccc1 | – | – | – | -9.01% | inactive | inactive | inactive | inactive | inactive | inactive | – |
| Cc1c(C(=O)c2cccc3ccccc23)c2cccc3c2n1[C@H](CN1CCOCC1)CO3 | > 46 µM | inactive | inactive | – | – | – | – | – | – | – | – |
| CCCCCCCCc1ccc(O)cc1 | – | inactive | – | -16.1% | inactive | inactive | inactive | inactive | inactive | inactive | – |
| C1CCC(NC2CCCCC2)CC1 | – | inactive | – | 3.55% and 8.48% | inactive | inactive | inactive | inactive | inactive | inactive | – |
| Cn1cnc(CCN)c1 | > 46 µM | inactive | inactive | – | – | – | – | – | – | – | – |
| c1cc2ccc3cccc4ccc(c1)c2c34 | – | – | – | 2.91% | inactive | inactive | inactive | inactive | inactive | inactive | – |
| CC(=O)[O][Hg][c]1ccccc1 | – | inactive | – | – | 63.1 nM (active) | 1.26 µM (active) | 0.126 µM (active) | 631 nM (active) | 2 µM (active) | 2 µM (active) | 10 µM (active) |
| CCOCCOC(C)=O | – | inactive | – | -15.1% | inactive | inactive | inactive | inactive | inactive | inactive | – |
| COc1ccc(C(c2ccc(OC)cc2)C(Cl)(Cl)Cl)cc1 | – | – | – | – | inactive | inactive | – | – | inactive | – | – |
| O=C(O)COc1ccccc1 | – | inactive | – | -9.54% | inactive | inactive | inactive | inactive | inactive | inactive | – |
